Most compounds without a hit are left out; they make up all but 19% or so of the library.
HT1080-NT tox = qHTS for induction of synthetic lethality in tumor cells producing 2HG: qHTS for the HT-1080-NT fibrosarcoma cell line | HT-1080-NT fibrosarcoma viability, CellTiter-Glo ATP luminescence, 48 h | Potency, µM (highest dose often 46.1 µM), without a hit: at the highest dose activity, negative = less viability, actives largely listed as cytotoxic | 1.6% of 360,000 active | AID 686970, 2013;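 also: NT is the 2HG producing partner of a matched IDH1 knockdown line; potency is read from the fitted curve at half-maximal effect; 0% = DMSO-treated cells and -100% = media-only wells without cells; nearly all actives have a fitted effect of over 55% in size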
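Compounds were tested in concentration-response format on HT-1080-NT cells for 48 hours at 37 degrees C. Cell viability came from CellTiter-Glo luminescence; curves were classified by r2, response magnitude and activity.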
HT1080 IDH1KD tx = qHTS for induction of synthetic lethality in tumor cells producing 2HG: qHTS for the HT-1080-IDH1KD cell line; HT-1080 IDH1 knockdown viability, ATP luminescence, 48 h; Potency, µM (titrated, usually from 46.1 µM), without a hit: top-dose activity, negative = toxicity, most hits filed as cytotoxic; 2% of 360,000 active; AID 686971, 2013;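 also: potency is read from the fitted curve at half-maximal effect; 0% = DMSO wells and -100% = cell-free medium wells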
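Luminescent ATP read-out (CellTiter-Glo, 10 min at room temperature) after 48 h compound exposure at 37 °C gave viability of IDH1-knockdown HT-1080 cells. Activity was normalised to DMSO and cell-free wells, then fitted as concentration-response curves.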
TDP1 cell noCPT = qHTS for Inhibitors of human tyrosyl-DNA phosphodiesterase 1 (TDP1): qHTS in cells in absence of CPT. 15% of 420,000 active. DT40 Tdp1-/- hTDP1 cells, no CPT, ATP luminescence, 48 h. Potency, µM (series often up to 46.2 µM), inactives show at the top dose activity change, negative = growth inhibition, usual class: inhibitors; also: potency is read from the fitted curve at half-maximal effect; nearly all actives have a fitted effect of over 55% in size
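No-CPT arm: Tdp1-/-;hTDP1 DT40 cells (400/well) plus compounds, incubated ≥48 hr at 37 °C. Readout CellTiter-Glo luminescence.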
IL1B secr inh = qHTS for Inhibitors of Inflammasome Signaling: IL-1-beta AlphaLISA Primary Screen; 4.7% of 360,000 active; activity change, % at 57.5 µM; THP-1 LPS/ATP IL-1B secretion, AlphaLISA, 16 h; active compounds read low; in the data active = activity change below about -50%; inconclusive = mostly about -30% to -49%
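THP-1 cells pretreated 1 hr with compounds (up to 57.5 uM final), then stimulated with LPS (250 ng/mL final) plus ATP (1.25 mM final); secreted IL-1B measured by AlphaLISA after 16 hr, decreased signal indicating inhibition.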
DT40 TDP1 CPT = qHTS for Inhibitors of human tyrosyl-DNA phosphodiesterase 1 (TDP1): qHTS in cells in presence of CPT; chicken DT40 Tdp1-/-;hTDP1 cells + 20 nM CPT, ATP luminescence, 48 h; Potency, µM (top dose mostly 46.2 µM), for the others: top-dose activity change, negative = growth inhibition, usual class: inhibitors; 12% of 420,000 active; AID 686979, 2013; also: potency is read from the fitted curve at half-maximal effect; nearly all actives have a fitted effect of over 55% in size
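Chicken DT40 Tdp1-/- cells complemented with human TDP1, 400 cells/well, exposed to compounds plus 20 nM camptothecin for at least 48 h at 37 C; viability read as ATP content by CellTiter-Glo luminescence.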
An asterisk follows results filed as active; ? = inconclusive; · = not tested or not shown; [ ] = another dose, or the depositor's remark. Unless noted, calls follow the shape of the dose curve; as a rule, active = well fitted curve in the direction sought with a large enough effect; inconclusive = small, poorly fitted or top-dose-only effect, or another doubt; inactive = no such curve, though single readings can be large; an effect the other way counts as inactive or inconclusive. Unless noted, % is scaled to controls: 0 for no effect and ±100 for the full control effect.

SMILES | HT1080-NT tox | HT1080 IDH1KD tx | TDP1 cell noCPT | IL1B secr inh | DT40 TDP1 CPT
CCCCC/C=C\CCC(=O)N[C@H]1[C@H](Oc2c3cc4cc2Oc2ccc(cc2Cl)[C@@H](O[C@@H]2O[C@H](CO)[C@@H](O)[C@H](O)[C@H]2NC(C)=O)[C@@H]2NC(=O)[C@H](NC(=O)[C@@H]4NC(=O)[C@H]4NC(=O)[C@@H](Cc5ccc(c(Cl)c5)O3)NC(=O)[C@H](N)c3ccc(O)c(c3)Oc3cc(O)cc4c3)c3ccc(O)c(c3)-c3c(O[C@H]4O[C@H](CO)[C@@H](O)[C@H](O)[C@@H]4O)cc(O)cc3[C@@H](C(=O)O)NC2=O)O[C@H](CO)[C@@H](O)[C@@H]1O | · | · | -11.2% | · | 11.7%[21.1 µM]
CCCN1CCC(=NNc2ccc(C(=O)O)cc2)CC1 | 0.0% | -5.7% | 3.9% | 22.6 | -2.9%
CCN(CC)CCNC(=O)C1CCCN(c2ncnc3onc(C)c23)C1 (stereo not drawn) | · | · | -5.3% | · | 0.3%
COC(=O)c1c(C)[nH]c(C(=O)OCC(=O)c2ccc(C)s2)c1C | -23.5% | -7.4% | ? | -71.9* | ?
O=C(c1ccc(Cl)cc1[N+](=O)[O-])N1CCOCC1 | 7.7% | -20.5% | -1.0% | 1.5 | 3.0%
Cc1nccn1CCCN1C(=O)OC2(CCCCC2)C1(C)O (stereo not drawn) | 24.6% | 19.9% | 20.6µM* | 16.7 | ?
O=[N+]([O-])c1ccc(N2CCN(C(=S)c3cccc([N+](=O)[O-])c3)CC2)cc1 | -5.1% | -7.0% | 20.6µM* | -16.3 | 14.6µM*
CSc1ccc(S(=O)(=O)Nc2ccc3c(c2)NC(=O)CC3)cc1 | -28.3% | 16.4µM* | 23.1µM* | 16.3 | ?
Cc1ccc2[nH]c(C(=O)N/N=C/c3ccccc3O)c(C)c2c1 | ? | 2.59µM* | 4.61µM* | 95.5 | 4.61µM*
CSCCC(NC(=O)c1cccc(C)c1)C(=O)Nc1sccc1C(N)=O (stereo not drawn) | 9.6% | -0.3% | ? | -13.1 | ?
CCC1Oc2ccc(C)cc2N(CC(=O)N2CCN(c3ccccc3OC)CC2)C1=O (stereo not drawn) | · | · | 16.4µM* | · | ?
O=C(NC1CCC(O)CC1)c1ccc(-c2ccc([N+](=O)[O-])cc2)o1 (stereo not drawn) | -8.9% | -0.1% | 16.4µM* | -11.9 | 16.4µM*
CCN(CC)Cc1c(O)ccc2occ(C(=O)c3ccccc3)c12 | -9.4% | 1.8% | -13.2% | 0.0 | ?
CN(C)C(=O)c1ccc(=O)n(Cc2ccc(Cl)cc2Cl)c1 | 6.1% | 19.2% | -3.2% | 37.6 | 8.5%
CC(=O)c1ccc(NS(=O)(=O)c2ccc(C)cc2)cc1 | -6.1% | -2.5% | -5.2% | 16.1 | -15.3%
COc1cc(OC)nc(Oc2ccccc2C=O)n1 | ? | ? | ? | -15.9 | ?
Cc1ccc(Cl)cc1-c1cc(C(=O)NCC2CCCCC2)[nH]n1 | ? | ? | 18.4µM* | -50.8* | ?
Cc1onc(-c2ccccc2Cl)c1-c1nc(-c2ccccn2)no1 | -2.3% | -12.1% | 16.4µM* | -16.9 | ?
C=CCn1c(=O)c(C(=O)Nc2cccnc2)c(O)c2ccccc21 | 8.8% | -0.3% | ? | 17.6 | ?
Cc1ccc(N(Cc2cccs2)C(=O)COc2ccccc2[N+](=O)[O-])cc1 | · | · | 23.1µM* | · | 20.6µM*
CCC(C)c1ccc(C(CC)NC(=O)C2CCCO2)cc1 (stereo not drawn) | ? | -18.8% | ? | 36.8 | 23.1µM*
O=C1OCCC1=COCCCCCOC=C1CCOC1=O | 4.0% | 5.1% | -14.7% | 9.2 | -13.0%
CCN(CC(=O)NC(C)(C)C)C(=O)CN1c2cccc3cccc(c23)S1(=O)=O | 2.4% | 11.4% | -12.2% | -14.1 | -17.9%
Cc1ccc(C(=O)NCC(=O)N/N=C/c2cccs2)cc1[N+](=O)[O-] | 2.4% | -3.5% | -24.3% | -20.3 | -11.8%
COc1ccccc1NC(=O)C1=C(C)Nc2nc3ccccc3n2C1c1ccccc1Cl (stereo not drawn) | · | · | ? | · | 14.6µM*
SMILES | HT1080-NT tox | HT1080 IDH1KD tx | TDP1 cell noCPT | IL1B secr inh | DT40 TDP1 CPT
C=CCn1c(C)cc(C(=O)CSc2nnc(-c3cccc(S(=O)(=O)N(CC)CC)c3)o2)c1C | 3.5% | 1.4% | ? | -0.1 | ?
Cc1ccc(NCCC(=O)c2cccs2)cc1 | 2.6% | 8.3% | 5.17µM* | -7.2 | 2.91µM*
COc1cc(CC(=O)Nc2ccccc2N2CCCCC2)cc(OC)c1OC | -12.0% | -4.1% | ? | 18.7 | ?
Cc1c(O)ccc(C(=O)CN2CCN(c3ccccc3F)CC2)c1O | -8.7% | -7.5% | 23.1µM* | 11.9 | ?
COc1cc(/C=C2\SC(=O)N(Cc3ccc(Cl)cc3)C2=O)cc([N+](=O)[O-])c1O | 4.8% | 10.0% | 23.1µM* | 22.1 | ?
COC(=O)c1ccc(-n2cncn2)c(F)c1 | 7.6% | ? | -5.9% | -7.9 | -0.8%
COc1cccc(-c2nc(-c3ccccn3)no2)c1 | ? | ? | ? | 17.3 | ?
O=C(Nc1ccc2c(c1)OCCO2)c1c[nH]c(=O)n(-c2ccc(F)c(Cl)c2)c1=O | 2.8% | 1.3% | -0.9% | 0.7 | 3.9%
Fc1ccc(C2CC(c3ccco3)=NN2c2ccccc2)cc1 (stereo not drawn) | 0.4% | -4.3% | -1.5% | -25.3 | -2.8%
COCCN(C(=O)CSc1nnc(-c2ccccc2F)n1C)c1c(N)n(Cc2ccccc2)c(=O)[nH]c1=O | 0.9% | -1.3% | -1.8% | 9.9 | 7.0%
COc1cccc(OC)c1NC(=O)CN1CCN(C)CC1 | 11.3% | 13.5% | -17.0% | -3.3 | -9.9%
O=C(/C=C/c1ccc2c(c1)OCO2)c1ccco1 | -0.1% | 0.6% | -27.5% | -96.3* | -19.0%
Cc1nc(OCC(C)C)c2sc3nc4c(cc3c2n1)COC(C)(C)C4 | 17.0% | 24.7% | 20.6µM* | -26.1 | ?
Cn1nc(-c2ccc3c(c2)OCCO3)c2ccccc2c1=O | -14.8% | -0.6% | 20.6µM* | 36.6 | ?
Cc1nnc(SCC(=O)Nc2ccc(O)cc2)c2ccccc12 | -12.4% | 0.8% | -7.0% | -98.5* | 21.1%
O=C(NCC(c1cccs1)N1CCOCC1)c1cccc([N+](=O)[O-])c1 (stereo not drawn) | ? | ? | 0.8% | 36.4 | 4.9%
O=C(COC(=O)Cc1ccc(-c2ccccc2)cc1)NCc1ccc(F)cc1 | -11.9% | -11.5% | ? | -0.8 | 6.51µM*
Cn1nc(-c2ccccc2)c(N2CCCCC2)cc1=O | 6.3% | 4.0% | ? | -4.5 | -3.9%
CC(NC(=O)c1ccccc1NC(=O)CSc1nnnn1C)c1ccccc1 (stereo not drawn) | 9.8% | 0.3%[9.24 µM] | 2.1% | 1.7 | 5.0%
